Test results: PubChem BioAssay AID2073 (Sanford-Burnham Center for Chemical Genomics, 2009)
Screen size: about 290,000 compounds; about 570 (0.2%) were called active. Roughly 1% stayed inconclusive and do not appear here. No stated cut-off is given here; in the data, active means inhibition mostly above about 51% (no sharp cut-off); inconclusive means no clear call, values can overlap the other calls; inactive means mostly below about 53%. The list comes from a sample in which actives are over-represented; it also holds similar structures and randomly drawn compounds.

Biological target: Voltage-dependent N-type calcium channel subunit alpha-1B (Homo sapiens) (UniProt Q00975)
Test: disruptors of CaV2.2 binding to Mint1 – biochemical, HTRF (AID 2073)
Settings: HTRF protein-protein interaction, Mint1-CaV2.2, at 20 µM, stronger effect = higher value
[1] = measured here: average of repeat tests

Voltage-dependent N-type calcium channel subunit alpha-1B (Homo sapiens), sequence (Q00975 whole entry, looked up): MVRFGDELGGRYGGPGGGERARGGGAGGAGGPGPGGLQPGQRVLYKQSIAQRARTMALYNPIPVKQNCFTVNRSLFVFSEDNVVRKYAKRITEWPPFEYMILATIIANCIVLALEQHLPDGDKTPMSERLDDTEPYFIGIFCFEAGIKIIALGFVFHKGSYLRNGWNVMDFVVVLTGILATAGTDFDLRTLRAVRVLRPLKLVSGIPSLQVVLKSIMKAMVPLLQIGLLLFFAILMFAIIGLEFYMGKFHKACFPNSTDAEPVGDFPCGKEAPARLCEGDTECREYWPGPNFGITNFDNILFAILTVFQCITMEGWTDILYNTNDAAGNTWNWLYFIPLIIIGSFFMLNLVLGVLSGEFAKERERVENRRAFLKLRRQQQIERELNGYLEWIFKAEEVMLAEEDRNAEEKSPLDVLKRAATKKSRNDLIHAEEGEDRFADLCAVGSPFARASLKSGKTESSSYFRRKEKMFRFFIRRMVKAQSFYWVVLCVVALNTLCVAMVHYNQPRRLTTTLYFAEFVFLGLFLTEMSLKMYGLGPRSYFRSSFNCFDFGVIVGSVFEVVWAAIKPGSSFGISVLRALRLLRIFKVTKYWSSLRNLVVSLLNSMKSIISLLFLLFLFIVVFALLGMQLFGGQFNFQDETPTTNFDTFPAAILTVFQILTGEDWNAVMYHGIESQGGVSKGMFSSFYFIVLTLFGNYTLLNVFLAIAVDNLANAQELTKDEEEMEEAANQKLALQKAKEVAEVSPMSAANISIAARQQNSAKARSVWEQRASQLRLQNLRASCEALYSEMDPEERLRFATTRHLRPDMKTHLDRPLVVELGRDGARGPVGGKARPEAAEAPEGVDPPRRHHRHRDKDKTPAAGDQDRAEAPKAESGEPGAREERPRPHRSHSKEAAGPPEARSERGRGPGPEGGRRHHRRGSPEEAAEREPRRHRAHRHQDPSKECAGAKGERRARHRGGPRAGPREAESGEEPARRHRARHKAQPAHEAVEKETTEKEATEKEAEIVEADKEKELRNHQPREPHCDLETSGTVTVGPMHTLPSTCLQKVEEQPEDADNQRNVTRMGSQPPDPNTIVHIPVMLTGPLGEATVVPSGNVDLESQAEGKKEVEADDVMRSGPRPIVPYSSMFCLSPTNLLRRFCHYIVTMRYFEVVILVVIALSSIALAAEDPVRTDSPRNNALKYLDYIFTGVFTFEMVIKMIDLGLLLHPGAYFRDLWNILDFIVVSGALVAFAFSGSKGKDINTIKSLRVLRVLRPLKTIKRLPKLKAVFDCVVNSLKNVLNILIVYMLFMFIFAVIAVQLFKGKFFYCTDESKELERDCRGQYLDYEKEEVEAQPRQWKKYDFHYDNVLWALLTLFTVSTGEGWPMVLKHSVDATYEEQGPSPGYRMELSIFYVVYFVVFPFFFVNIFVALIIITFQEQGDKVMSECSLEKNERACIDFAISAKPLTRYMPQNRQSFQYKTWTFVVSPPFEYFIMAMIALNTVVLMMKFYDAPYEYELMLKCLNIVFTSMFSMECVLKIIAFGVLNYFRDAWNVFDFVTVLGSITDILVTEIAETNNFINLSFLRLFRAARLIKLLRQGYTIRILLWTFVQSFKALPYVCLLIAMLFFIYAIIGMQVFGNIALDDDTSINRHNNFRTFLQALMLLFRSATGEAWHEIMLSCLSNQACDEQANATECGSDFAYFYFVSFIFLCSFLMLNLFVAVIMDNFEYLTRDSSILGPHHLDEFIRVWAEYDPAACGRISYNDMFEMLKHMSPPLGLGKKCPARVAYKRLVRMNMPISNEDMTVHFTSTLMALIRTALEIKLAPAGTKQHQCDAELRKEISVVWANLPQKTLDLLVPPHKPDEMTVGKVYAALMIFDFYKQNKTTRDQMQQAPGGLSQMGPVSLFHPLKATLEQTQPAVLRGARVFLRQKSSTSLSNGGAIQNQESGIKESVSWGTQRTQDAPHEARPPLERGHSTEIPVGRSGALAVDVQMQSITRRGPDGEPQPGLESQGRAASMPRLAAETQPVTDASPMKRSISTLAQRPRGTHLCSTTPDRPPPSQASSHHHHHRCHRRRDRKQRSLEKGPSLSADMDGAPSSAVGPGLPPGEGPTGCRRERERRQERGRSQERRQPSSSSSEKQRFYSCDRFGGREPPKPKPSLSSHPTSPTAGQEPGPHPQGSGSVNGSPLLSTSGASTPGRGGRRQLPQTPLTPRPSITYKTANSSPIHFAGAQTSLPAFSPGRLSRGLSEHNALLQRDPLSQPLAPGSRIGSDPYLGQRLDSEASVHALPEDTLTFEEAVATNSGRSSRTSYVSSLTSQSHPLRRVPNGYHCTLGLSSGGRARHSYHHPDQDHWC

| Compound | inhibition | inhibition [1] |
| --- | --- | --- |
| CC1(C)CC2CC(C)(CN2C(=S)Nc2ccccc2)C1 (stereo not drawn) | 12.7% (inactive) | – |
| Cc1ccc(C)c(N2CCN(C(=O)c3ccc4nc(-c5ccco5)c(-c5ccco5)nc4c3)CC2)c1 | 56.6% (inactive) | 15.5% |
| COc1ccc(-c2cc(-c3ccco3)[nH]c(=O)c2C#N)cc1OC | 0.3% (inactive) | – |
| CC1(c2ccccc2)NC(=O)N(Cc2ccc([N+](=O)[O-])cc2)C1=O (stereo not drawn) | -5.3% (inactive) | – |
| O=C1OC(c2ccc(F)cc2)=C/C1=C\c1ccc([N+](=O)[O-])o1 | 73% (active) | – |
| CCOc1ccc(/C=c2\sc3nc(-c4ccco4)nn3c2=O)cc1OCC | 31.7% (inactive) | – |
| CCCCOc1ccc(Cl)cc1CSc1nnc(C)n1N | -4.8% (inactive) | – |
| CCOc1ccccc1-n1c(SCC(N)=O)nnc1-c1ccccc1 | -2.1% (inactive) | – |
| Cc1ccc(C)c(SCC(=O)NC(=O)Nc2ccc3c(c2)OCCO3)c1 | 1.2% (inactive) | – |
| COc1ccc2c(Cl)c(C(=O)NN)sc2c1 | 8.1% (inactive) | – |
| FC(F)(F)c1ccccc1NC1=NCCC1 | 0.7% (inactive) | – |
| COc1cc(OC)cc(-c2nnc(Nc3nc4c(F)cccc4s3)o2)c1 | 56.7% (active) | – |
| Cc1ccc(/C=C(\CCC(=O)O)c2nc3ccccc3s2)cc1[N+](=O)[O-] | 7% (inactive) | – |
| CC(=O)Sc1nc(-c2ccccc2)[nH]c1S(=O)(=O)c1ccc(C)cc1 | 82.4% (active) | – |
| CC(C)n1nc(C(=O)N2CCN(S(=O)(=O)c3cccs3)CC2)c2ccccc2c1=O | -6.3% (inactive) | – |
| C#CCOCCOCCOCCNc1nc(N2CCN(C(=O)C(Cc3ccc(O)cc3)n3cc(C(N)CC(C)C)nn3)CC2)nc(N2CCN(C(=O)C(Cc3cc4ccccc4[nH]3)n3cc(C(N)Cc4ccc(O)cc4)nn3)CC2)n1 (stereo not drawn) | 14.6% (inactive) | – |
| O=C(Nc1ccc(Cc2ccc(NC(=O)N3CCOCC3)cc2)cc1)N1CCOCC1 | 3.3% (inactive) | – |
| COc1cc(N=c2ssnc2Cl)c(OC)cc1Cl | 46.5% (inactive) | – |
| COc1ccc(/C=C2/SC(=O)N(CCC(=O)Nc3ccc(S(=O)(=O)Nc4nccs4)cc3)C2=O)cc1 | 53% (active) | – |
| COc1ccc(-c2csc(NC(=O)CN3C(=O)CCC3=O)n2)c(OC)c1 | 6.5% (inactive) | – |
| C(=C\c1nc2ccccc2[nH]1)/c1ccccc1 | 5.8% (inactive) | – |
| NC(=S)n1[nH]c(-c2ccc([N+](=O)[O-])cc2)c(N=Nc2ccccc2[N+](=O)[O-])c1=O | 69.4% (inactive) | 20.6% |
| Cc1cc2oc(=O)cc(CN3CCCCC3C)c2cc1C (stereo not drawn) | 2.6% (inactive) | – |
| O=C(/C=C/c1ccccc1)N1CCN(S(=O)(=O)c2ccc(F)cc2)CC1 | -4.1% (inactive) | – |
| CN(C)c1ccc(O)c2c1CC1CC3[C@@H](N(C)C)C(=O)C(C(N)=O)=C(O)[C@]3(O)C(=O)C1=C2O (stereo partly drawn) | 22.3% (inactive) | – |
| COC(=O)C1=C(C)N(CCCC(=O)O)C(=O)NC1c1ccc(-c2ccccc2)cc1 (stereo not drawn) | -4.2% (inactive) | – |
